Experimental data: the supplement of paper PMC6555819

What was measured:
Assay in all cases: PBM binding z-score (relative to random genomic background probes); higher = stronger binding; sequences stand for … in GC…GCGATTGACAGCGTAGAATGAAGG
[1] = system: PPARg:RXRa DBDmut IVT, anti-RXR (DBD mutation: RXRa K156A/R161A, NR concentration 270 nM, RXRa partner concentration 90 nM)
Procedure, shortened: (§1)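 Each nuclear receptor dimer, without ligand, was incubated for 1 h on custom Agilent 4×180K protein-binding microarrays. Binding was detected with antibodies against each partner (one per run), and scanned fluorescence was regression-normalized. The binding z-scores are referenced to random human genomic background probes.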

[2] = system: PPARg:RXRa IVT, anti-PPARg (NR concentration 270 nM, RXRa partner concentration 90 nM)
Procedure, shortened: as §1

[3] = system: PPARg DBDmut:RXRa IVT, anti-PPARg (DBD mutation: PPARg1 K132A/R137A, NR concentration 270 nM, RXRa partner concentration 90 nM)
Procedure, shortened: as §1

[4] = system: PPARg DBDmut IVT, anti-PPARg (DBD mutation: PPARg1 K132A/R137A, NR concentration 270 nM)
Procedure, shortened: as §1

[5] = system: PPARg homodimer (NR concentration 180 nM)
Procedure, shortened: as §1

[6] = system: PXR:RXRa (NR concentration 270 nM, RXRa partner concentration 90 nM)
Procedure, shortened: as §1

[7] = system: PXR homodimer (NR concentration 270 nM)
Procedure, shortened: as §1

[8] = system: RARa:RXR (NR concentration 270 nM, RXRa partner concentration 90 nM)
Procedure, shortened: as §1

[9] = system: RARa homodimer (NR concentration 270 nM)
Procedure, shortened: as §1

[10] = system: RARb:RXRa (NR concentration 270 nM, RXRa partner concentration 90 nM)
Procedure, shortened: as §1

[11] = system: RARb homodimer (NR concentration 270 nM)
Procedure, shortened: as §1

[12] = system: RARg:RXRa (NR concentration 270 nM, RXRa partner concentration 90 nM)
Procedure, shortened: as §1

[13] = system: RARg homodimer (NR concentration 270 nM)
Procedure, shortened: as §1

[14] = system: RXRa DBDmut IVT, anti-RXR (DBD mutation: RXRa K156A/R161A, NR concentration 90 nM)
Procedure, shortened: as §1

[15] = system: RXRa homodimer (NR concentration 180 nM)
Procedure, shortened: as §1

[16] = system: THRa:RXRa (NR concentration 90 nM, RXRa partner concentration 90 nM)
Procedure, shortened: as §1

[17] = system: THRa homodimer (NR concentration 90 nM)
Procedure, shortened: as §1

[18] = system: VDR homodimer (NR concentration 270 nM)
Procedure, shortened: as §1

Sequence	PBM binding z-score [1]	PBM binding z-score [2]	PBM binding z-score [3]	PBM binding z-score [4]	PBM binding z-score [5]	PBM binding z-score [6]	PBM binding z-score [7]	PBM binding z-score [8]	PBM binding z-score [9]	PBM binding z-score [10]	PBM binding z-score [11]	PBM binding z-score [12]	PBM binding z-score [13]	PBM binding z-score [14]	PBM binding z-score [15]	PBM binding z-score [16]	PBM binding z-score [17]	PBM binding z-score [18]
CCTAGCAGGCCAATCTGGGTCACACAAGGCTTGA	4.53	5.23	0.519	-0.276	0.856	1.56	-0.6	1.86	0.119	1.76	2.53	1.61	1.82	0.0737	1.63	3.99	0.9	0.17
CTAGCAAGGTGAACAAGGTCGTTGATTACTATTC	2.52	2.56	0.0933	-0.41	0.474	2.46	1.4	1.95	-0.493	2.15	1.77	1.68	1.5	1.25	2.1	3.18	1.45	2.32
ATACCCAGGTGATCGTGAGGTCGTTGATACTAAC	-0.291	1.1	0.599	0.838	0.843	2.35	1.32	1.95	-0.274	0.914	2	1.49	0.63	0.432	1.39	3.14	2.72	2.52
CCTGCTAGGTCAATCGTCAGCTAAAGCAGCTCGC	4.52	3.19	-0.719	-1.31	0.995	0.842	-0.551	1.58	-0.666	3.63	2.83	3.59	4.42	1.78	2.15	2.11	0.36	-0.0155
CCTGCTAGGTCATCGTCAGCTAATCTACAGTATG	4.49	3.59	-0.277	-0.677	0.929	1.45	-0.29	2.39	-0.471	4.03	3.08	4.09	5.07	2.37	3.06	2.92	1.19	0.596
GCAGACAGGTGCAACGCAGGTAACTCAGGGTGGC	-0.637	-0.593	-1.75	-1.51	-0.974	-0.377	-0.796	0.0404	-1.09	-0.3	-0.431	-0.314	-0.365	0.123	0.00957	2.13	-0.805	-0.15
CAAACTAGGTCAAGAGGTAAAAGTCCGCTTCCCG	8.5	8.39	6.02	5.32	3.74	1.92	0.28	3.43	0.988	4.19	3.32	4.71	4.74	1.44	3.45	2.99	1.2	0.657
TCTAGCAGGCCAGAGGGTCACCCAAGAGGTACGG	0.386	0.974	-0.634	-0.348	0.411	2	-0.502	2.95	0.0468	2.43	2.74	3.04	2.17	-0.135	2.96	1.97	0.143	0.203
CTCGAAAGTTCGTGCTCAGGTGAGTATACCAAAC	-0.18	0.443	-0.211	0.0374	0.564	1.4	0.241	1.64	-0.0689	2.06	1.55	2.29	1.52	2.83	1.01	2.86	0.851	1.88
CCTCGGATGACAACAGGAGGTCAGAGCTGCCAGA	-0.191	-0.245	0.202	-0.797	1.63	1.72	0.385	2.22	1.58	2.02	3	2.24	1.91	-0.48	2.01	1.92	0.407	0.749
CCGACTGGGGCATAAGGTCACCATAAGCCAGCCC	2.94	4.43	0.997	0.485	6.12	3.81	0.594	5.16	2.35	3.84	4.32	4.86	4.18	0.204	4.29	4.08	4.71	1.77
TCTAGTTGGTCGAAGGTCACACACTCGAAATGCG	1.87	3.68	1.01	1.13	3.06	3.66	1.06	4.17	1.25	3.51	3.99	4.39	3.86	1.37	4.15	3.07	1.83	1.97
GCGACTGGGGCAAAGCAGATTACCATAAGGTTGG	4.66	3.29	-0.663	-0.34	-0.207	-0.451	-0.273	-0.203	-0.607	0.381	-0.011	0.122	0.273	-0.0663	0.0208	-0.00555	-0.248	-0.153
TAGCCTTGGTCATGCGGGCCAGTATAGTGTCGGC	-0.432	0.0959	-0.481	-0.0984	-1.18	-0.758	-1.18	-0.757	-1.23	0.534	-0.234	-0.0381	0.129	-1.52	-0.29	-0.715	-0.902	-0.904
